In the library only some 2% were active in any assay of this set; here they are far more common.
Granule exo inh = blocks lytic granule exocytosis; TALL-104 LAMP-1 surface exposure, flow cytometry; cells stimulated with thapsigargin and PMA; inhibition, % at 10 µM; actives 0.66% (n = 360,000); AID 651702;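 active means inhibition above about 55%, limit read from the data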
TLR4 MyD88 comp = blocks binding of human TLR4 to MyD88; actives 0.18% (n = 200,000); HeLa CL3-4 TLR4/MyD88 BLA complementation, FRET ratio; O00206+Q99836; AID 861; inhibition, % at 8.4 µM; in the data active means inhibition above about 25%;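 further: 0% = vehicle and 100% = reference inhibitor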
ABHD5-PLIN5 inh = blocks binding of human ABHD5 to perilipin-5; Q00G26+Q8WTS1; Split G. princeps luciferase complementation, luminescence, 4 h; inhibition, % at 4 µM; actives 0.78% (n = 360,000);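 active means inhibition above the mean inhibition across every tested compound plus 3 SD, cut at about 22% in these data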;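 further: 0% = DMSO only wells and the 100% control is not disclosed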
Target sequence (Q00G26 whole entry, looked up): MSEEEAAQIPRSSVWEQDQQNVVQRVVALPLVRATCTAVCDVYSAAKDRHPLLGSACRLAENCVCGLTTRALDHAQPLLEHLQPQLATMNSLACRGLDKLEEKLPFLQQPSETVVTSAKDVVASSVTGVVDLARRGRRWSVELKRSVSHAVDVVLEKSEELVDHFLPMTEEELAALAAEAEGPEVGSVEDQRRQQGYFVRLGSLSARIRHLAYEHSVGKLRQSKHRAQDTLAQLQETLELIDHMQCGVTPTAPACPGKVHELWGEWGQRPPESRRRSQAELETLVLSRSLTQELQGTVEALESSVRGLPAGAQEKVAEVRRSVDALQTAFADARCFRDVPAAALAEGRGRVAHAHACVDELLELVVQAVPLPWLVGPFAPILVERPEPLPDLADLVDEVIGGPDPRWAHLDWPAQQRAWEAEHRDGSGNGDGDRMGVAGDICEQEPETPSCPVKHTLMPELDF
Target sequence (Q8WTS1 whole entry, looked up): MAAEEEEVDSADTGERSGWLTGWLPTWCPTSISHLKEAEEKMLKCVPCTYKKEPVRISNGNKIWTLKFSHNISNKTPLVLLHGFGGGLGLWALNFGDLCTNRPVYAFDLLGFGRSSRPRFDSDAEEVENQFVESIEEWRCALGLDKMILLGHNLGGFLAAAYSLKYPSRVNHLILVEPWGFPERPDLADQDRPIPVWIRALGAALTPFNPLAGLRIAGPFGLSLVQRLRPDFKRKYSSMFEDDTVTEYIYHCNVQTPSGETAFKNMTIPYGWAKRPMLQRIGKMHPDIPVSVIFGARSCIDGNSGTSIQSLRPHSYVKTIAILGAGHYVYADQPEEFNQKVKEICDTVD
NOD2-RIPK2 inh = inhibitors of human NOD2-RIPK2 interaction. O43353. CHO BLA complementation NOD2-RIPK2, CCF4 ratio. inhibition, % at 4.98 µM. actives 0.38% (n = 360,000); in the data active means inhibition above about 21%;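 further: 0% = vehicle only and 100% = reference blocker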
TLR9-MyD88 inh = blocks human TLR9 binding to MyD88. Q9NR96+Q99836. CHO BLA complementation TLR9-MyD88, CCF4 FRET ratio. inhibition, % at 4.98 µM. actives 0.21% (n = 340,000). AID 504734;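 active means inhibition above the mean over all tested compounds plus 3 SD, cut at about 21% in these data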;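 further: 0% = DMSO only wells and 100% = clavulanate BLA inhibitor control wells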
Beta2AR agonist = agonists of human beta-2 adrenergic receptor inducing internalization. P07550. Am2.2-beta2AR cells, FAP receptor internalization, flow cytometry. response, % (no concentration beside the values). actives 0.43% (n = 340,000);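 active means response above a set limit, near 3 SD of response in nonfluorescent compounds, cut at about 42% in these data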
B2AR ag CP1 = human beta-2 adrenergic receptor agonism, cherry pick | shares compounds with Beta2AR agonist | Am2.2-beta2AR cells, FAP surface receptor, flow cytometry; hits give low values | percent response (surface receptor), % at 10 µM | actives 25% (n = 1,100) | AID 540358;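 active means surface receptor percent response at or below 58%, roughly 3 SD from nonfluorescent compounds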
B2AR FAP counter = fluorescence artifact in beta-2AR agonist FAP counterscreen; shares compounds with Beta2AR agonist; Am2.2 cells, FAP fluorogen flow cytometry; hits give low values; calls only at 10 µM; 1,100 tested, under 10 active; AID 588765;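 active means percent response below a set limit in fluorescence channel 1 and below 50% in channel 8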
The depositor's hits bear a star; i = inactive; . = not tested or not shown.

SMILES	Granule exo inh	TLR4 MyD88 comp	ABHD5-PLIN5 inh	NOD2-RIPK2 inh	TLR9-MyD88 inh	Beta2AR agonist	B2AR ag CP1	B2AR FAP counter
O=C1NC(=O)C(=Cc2ccc(-c3ccccc3[N+](=O)[O-])o2)C(=O)N1	76*	.	10	-7	1	-8	.	.
Cc1cc(C)cc(N2C(=O)NC(=O)/C(=C\c3cc(C)n(C)c3C)C2=O)c1	-3	-11	-4	5	-11	-1	.	.
CCC(=O)c1ccc(OCC(=O)N2CCN(CC(=O)Nc3ccccc3C(F)(F)F)CC2)cc1	-1	.	1	-15	4	-15	.	.
COc1ccc(C(O)CNC(C)C)c(F)c1OC (centres undefined)	5	.	9	-18	-6	-13	116	i
CC(CCc1ccccc1)NC(C)C(O)c1ccc(O)cc1 (centres undefined)	3	5	-2	-13	9	4	109	i
COc1cc(OC)c(OC)cc1CNC(C)C(O)c1ccccc1 (centres undefined)	0	-10	3	2	0	6	118	i
CN1CCc2cc(O)cc3c2[C@H]1Cc1ccc(O)c(O)c1-3	60*	.	-3	-7	12	-9	.	.
COC(=O)C1=C(c2ccc(OCc3ccccc3)cc2)C[C@@H]2CC[C@H]1N2C(=O)NCc1ccccc1OC	6	.	-1	0	0	.	.	.
COc1cc2c(cc1O)C[C@H]1c3c(cc(O)c(OC)c3-2)CCN1C	-1	.	-3	-8	-4	-4	.	.
CC(NCc1ccc(Cl)cc1)C(O)c1ccccc1 (centres undefined)	-2	-1	7	-10	1	-5	102	i
CN(Cc1cccc(-c2ccncc2)c1)C(=O)Oc1ccc([N+](=O)[O-])cc1	12	.	6	10	.	.	.	.
CC(NCc1cccc(Cl)c1Cl)C(O)c1ccccc1 (centres undefined)	3	-6	6	0	-7	-12	109	i
COc1ccc(CCC(C)NCCc2ccccc2)cc1 (centres undefined)	-3	10	-3	-1	3	-4	.	.
COc1ccc(OC(=O)N(C)C[C@@H]2OCc3ccccc3-c3c(n(C)c4ccccc34)C(=O)N([C@H](C)CO)C[C@@H]2C)cc1	3	.	7	4	6	.	.	.
CCOc1c(Cl)cc(CNC(C)C(O)c2ccccc2)cc1OC (centres undefined)	-2	6	-3	-9	-5	7	107	i
NC(Cc1ccccc1)c1nn[nH]n1 (centres undefined)	-2	.	-7	-6	-5	-3	.	.
CC[C@H]1c2ccccc2[C@@H]2CC[C@H]1N2c1ccccc1	-8	.	-16	-13	.	.	.	.
COc1ccc(-n2nnnc2C(c2cccs2)N2CCC(n3c(=O)[nH]c4ccccc43)CC2)cc1 (centres undefined)	-2	.	7	1	.	.	.	.
CC(NCc1ccc(Cl)cc1Cl)C(O)c1ccccc1 (centres undefined)	7	-2	0	-10	17	-4	117	i
O=C1NC(=S)SC1=Cc1ccc(N(CCCl)CCCl)cc1	11	.	5	-7	-11	-65	.	.
CCOC(=O)[C@]12Cc3cc(OC)ccc3[C@H]1N(C)C(=O)c1ccccc12	0	.	0	-14	.	.	.	.
O=[N+]([O-])c1ccc(N2CCOCC2)c2c1no[n+]2[O-]	22	.	6	-2	1	.	.	.

Compound activity from PubChem BioAssay.
